Source: PubChem BioAssay
Compounds with a hit are over-represented: about 1.8% of the library has one in this group of screens.
ARNT-TACC3 inh – disrupts binding between human ARNT and TACC3; Q9Y6A5; AlphaScreen His-ARNT PAS-B/GST-TACC3 binding, luminescence; TACC3 fragment carries E629A point mutation; inhibition, % at 9.99 µM; 390,000 compounds, 0.66% hits;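 active means mean inhibition of replicates at least 50% and at least half of replicates each reaching 50%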
AI-2 QS mod – modulates the Vibrio harveyi AI-2 quorum sensing system; Vibrio harveyi JMH597 AI-2 luminescence/OD600 ratio, 9 h; active compounds read low; strain lacks LuxN and CqsS sensors; 0 = neutral-control median; activity change, % at 7.5 µM; 300,000 compounds, 0.4% hits; in the data active means activity change below about -75%, passing the limit was not always enough;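 further: luminescence divided by OD600 gain over 9 h not by final OD600 alone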
A1 inh – inhibitors of the anti-apoptotic protein A1, read as caspase activation; MEF A1-2A-BIM cells, Caspase-Glo 3/7 luminescence, 3 h; percent of clofoctol response, vehicle zero; caspase activation, % (no concentration beside the values); 330,000 compounds, 0.066% hits;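 active means over half of replicate activation scores above 10%, or exactly half above 10 with the replicate mean above 10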
aDG glyco up – alpha-DG glycosylation activation | Pro5-aDG cells, alpha-DG glycosylation AlphaScreen (IIH6); 0% Pro5, 100% B10-LARGE cell signal | activation, % at 10 µM | 360,000 compounds, 0.22% hits;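 active means activation of at least 8% versus controls, or a plate z-score of at least 8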;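 further: Pro5 are CHO cells carrying HIG-tagged alpha-DG that lacks glycosylation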
Mot1-301 SUMO – blocks SUMOylation pathway, rescuing yeast Mot1-301 growth | S. cerevisiae Mot1-301 growth rescue, ATP luminescence, 38.5C; percent above DMSO median, 100 means doubled | growth rescue, % at 18.8 µM | 320,000 compounds, 1% hits | AID 2716;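 active means every valid replicate shows activation above 250% relative to neutral control wells; inactive means the rest, any valid replicate at or below 250%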
AlphaScreen ctr – interferes with AlphaScreen signal, flagging false ARNT-TACC3 hits; shares compounds with ARNT-TACC3 inh; His-ARNT PASB-GST AlphaScreen artifact counter-screen, luminescence; AC50, µM (top dose mostly 68 µM); 1,200 compounds, 50% hits;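 active means every separate test run was called active for a drop in luminescence, with AC50 within twice the top valid dose, actives reach about 71 µM in these data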
Numbers stand for hits; - = inactive; . = no result shown; + = active, no number.

SMILES	ARNT-TACC3 inh	AI-2 QS mod	A1 inh	aDG glyco up	Mot1-301 SUMO	AlphaScreen ctr
O=C(CSc1ccc(-c2ccccn2)nn1)NC1CCCC1	59.0	-	-	-	-	17.9µM
CC1(C)Cc2c(sc3nc4n(-c5ccccc5)c(=O)c(CCC(=O)O)nn4c(=O)c23)CO1	57.4	-	-	-	-	-
CCN1CCN(CCCN(Cc2ccco2)C(=S)Nc2ccccc2Cl)CC1	-	-	-	-	-	.
Cc1nc2ccccc2n1CC(=O)c1ccc(O)c(O)c1	57.1	.	-	-	-	-
Nc1ccc(C(=O)Nc2ccccc2C(=O)O)cc1	-	-	-	-	-	.
c1ccc(CNc2nc(-c3ccccn3)nnc2-c2ccccc2)cc1	.	.	.	.	.	0.786µM
C[C@H](CO)N1C[C@H](C)[C@H](CN(C)Cc2cccnc2)Oc2cc(C#CCN(C)C)ccc2S1(=O)=O	+	.	.	.	.	-
COc1ccc(S(=O)(=O)Nc2cccc3c2O[C@H](CN(C)Cc2ccc(Oc4ccccc4)cc2)[C@@H](C)CN([C@H](C)CO)C3=O)cc1	-	.	-	-	-	.
O=C(Oc1ccc(Cl)c2cccnc12)c1cccnc1	69	-	-	-	-	50µM
O=C(c1ccc2c(c1)OCO2)C1CCCN(Cc2ccccc2OC(F)F)C1 (stereo not given)	-	-	-	-	-	.
Clc1cccc(Cl)c1CNCCCSc1ncccn1	-	-	-	-	-	.
O=C(CC(=O)N/N=C/c1ccccc1O)NCc1cccnc1	47.7	-	-	-	-	-
Oc1c(I)cc(I)c2cccnc12	54.8	-	.	-	.	49.5µM
CN(C)c1nc(-c2ccccn2)nnc1-c1ccccc1	64.0	-	-	-	-	1.08µM
Cn1c(-c2ccc3c(c2)OCO3)cnc1NCc1ccccc1	-	-	-	-	-	.
COc1cc(Cl)ccc1OC1(C)CCN(Cc2ccc(SC)cc2)C1 (stereo not given)	.	.	.	-	.	.
O=C(C[C@@H]1CC[C@H](NC(=O)CN2CCOCC2)[C@H](CO)O1)NCCc1ccncc1	57	.	.	.	.	-
CC(Oc1ccccc1)C(=O)Nc1ccc(S(=O)(=O)N2CCN(C)CC2)cc1 (stereo not given)	-	-	-	-	-	.
c1ccc(Cn2nnnc2C(c2ccccc2)N2CCN(c3nc4ccccc4s3)CC2)cc1 (stereo not given)	-	-	-	-	-	.
O=C(c1ccccn1)N1CC[C@@H]2[C@H](CO)Nc3ccc(Br)cc3[C@@H]21	77	.	.	.	.	45µM
O=C(NNC(=O)c1cc(OCC(F)(F)F)ccc1OCC(F)(F)F)c1ccc(Cl)c(Cl)c1	-	-	-	-	-	.
COc1ccc(NC(=O)CSc2nnc(-c3ccccn3)n2N)cc1	55.1	-	-	-	-	-
N[C@H]1CC[C@@H](CCn2cc(-c3ccccn3)nn2)O[C@H]1CO	74.8	.	.	.	.	6.03µM
CS(=O)(=O)c1ccccc1-c1nnc(NC(=O)c2ccc3ncsc3c2)o1	50.2	-	-	-	-	-
COC(=O)C[C@H]1CC[C@H]2[C@H](COc3ccc(NC(=O)NCc4ccccc4)cc3C(=O)N2C)O1	-	.	.	.	.	.
SMILES	ARNT-TACC3 inh	AI-2 QS mod	A1 inh	aDG glyco up	Mot1-301 SUMO	AlphaScreen ctr
CCOc1cc(/C=N/Nc2ncc(C)c(=O)[nH]2)ccc1O	54	-	-	-	-	-
CN(Cc1ccccc1)CC(O)COc1ccc(CNCc2nccn2C)cc1 (stereo not given)	63.2	-	-	-	-	-
COc1ccc(NC(=O)CN(C)C(=O)c2ccc(N3CCCCCC3)c([N+](=O)[O-])c2)cc1	-	-	-	-	-	.
Cc1cccc(S(=O)(=O)N[C@H]2CC[C@@H](CCn3cc(-c4ccccn4)nn3)O[C@@H]2CO)c1	101.6	.	.	.	.	43.9µM
CC(C)C1Nc2ccc(C(=O)NC3CCCCC3)cc2NC1=O (stereo not given)	-	-	-	-	-	.
O=C(NCCc1ccccc1)C1CCC(=O)N1CCc1ccccc1 (stereo not given)	-	-	-	-	-	.
COC(=O)c1ccc(OCCOc2ccccc2C)cc1	-	-	-	-	-	.
O=C(O)CC1S/C(=N/N=C/C=C/c2ccccc2)NC1=O (stereo not given)	-	-	-	-	-	.
CC(=O)Nc1nc(N)n(-c2ccccc2)n1	-	-	-	-	-	.
CCSc1nnc(NC(=O)c2ccccn2)s1	52	-121	-	-	-	31µM
COc1ccc(C(=O)Nc2nc(-c3ccccn3)cs2)cc1S(=O)(=O)N1CCOCC1	61.6	.	-	-	-	9.69µM
Cc1nc2ncccn2c1-c1csc(Nc2ccc(O)cc2)n1	68	-	.	-	.	22µM
CC(OC(=O)Cc1c(F)cccc1Cl)C(=O)NC1(C#N)CCCCC1 (stereo not given)	+	-	-	-	-	-
COc1cccc(C(=O)Nc2ccncc2)c1	.	-	-	.	-	.
Cc1cccc(OCc2nc(-c3ccccn3)n[nH]2)c1	67.4	-	-	-	-	35µM
CC(C)(C)c1ccc(C(=O)Nc2cnccn2)cc1	-	-	-	-	-	.
O=C(N[C@H]1CC[C@@H](CCn2cc(-c3ccccn3)nn2)O[C@@H]1CO)c1ccc(F)cc1	112	.	.	.	.	45µM
CN(c1ccccc1)S(=O)(=O)c1ccc(C(=O)NNC(=O)c2ccccc2)cc1	-	.	.	-	.	.
O=C(CNCc1ccccn1)N1CCc2ccccc2C1	77	-	-	-	-	17µM
c1ccc(-c2cccc(CNc3nc(-c4ccccn4)nnc3-c3ccccc3)c2)cc1	.	.	.	.	.	7.09µM
CN1c2ccccc2-c2nc3ccccc3n2C1c1ccccn1 (stereo not given)	-	-	-	-	.	.
Nc1nonc1-n1nnc(C(=O)N/N=C/c2ccncc2)c1CSc1ccc(Cl)cc1	-	-	-	-	-	.
C[C@H](CO)N1C[C@H](C)[C@@H](CN(C)S(=O)(=O)c2ccccc2F)OCc2cn(nn2)CCCC1=O	-	.	.	.	.	.
COc1ccc(NC(=O)CSc2ccc3nnc(-c4ccccn4)n3n2)cc1	66.4	-	-	-	-	-
COc1ccc(C(=O)Cn2nnc(-c3ccccc3NC(=O)C3CC3)n2)cc1	-	-	-	-	-	.
Cc1c(CCO)c(=O)[nH]n1S(=O)(=O)c1ccccc1	.	-	-	-	-	.
Cc1cc2c(NC(=O)CC(C)(C)CC(=O)O)cccc2nn1	27	-	-	-	-	-
COc1cccc(C(=O)Nc2nnc(-c3cccs3)o2)c1	52	-84	-	-	-	67µM
CC(=O)c1ccccn1	-	-	-	-	-	.
CCCN(C(=O)Cc1nc(N)n[nH]1)C1(C(=O)Nc2ccccc2C)CCCCC1	50.3	-	-	-	-	-
